Laboratory results published in PubChem BioAssay (Tox21).
Inconclusive results are not listed. Where a call stands in place of a potency, no number is given. Calls of active or inactive are those of the source. Unless noted, the call rests on the fitted dose curve; in most records, active means well fitted curve in the direction sought with a large enough effect in the repeat runs; inconclusive means weak or mixed curves; inactive means no such curve, though single readings can be large; an effect the other way counts as inactive or inconclusive.

Biological target: Estrogen receptor (Homo sapiens) (UniProt P03372)
Sequence (P03372 whole entry, looked up): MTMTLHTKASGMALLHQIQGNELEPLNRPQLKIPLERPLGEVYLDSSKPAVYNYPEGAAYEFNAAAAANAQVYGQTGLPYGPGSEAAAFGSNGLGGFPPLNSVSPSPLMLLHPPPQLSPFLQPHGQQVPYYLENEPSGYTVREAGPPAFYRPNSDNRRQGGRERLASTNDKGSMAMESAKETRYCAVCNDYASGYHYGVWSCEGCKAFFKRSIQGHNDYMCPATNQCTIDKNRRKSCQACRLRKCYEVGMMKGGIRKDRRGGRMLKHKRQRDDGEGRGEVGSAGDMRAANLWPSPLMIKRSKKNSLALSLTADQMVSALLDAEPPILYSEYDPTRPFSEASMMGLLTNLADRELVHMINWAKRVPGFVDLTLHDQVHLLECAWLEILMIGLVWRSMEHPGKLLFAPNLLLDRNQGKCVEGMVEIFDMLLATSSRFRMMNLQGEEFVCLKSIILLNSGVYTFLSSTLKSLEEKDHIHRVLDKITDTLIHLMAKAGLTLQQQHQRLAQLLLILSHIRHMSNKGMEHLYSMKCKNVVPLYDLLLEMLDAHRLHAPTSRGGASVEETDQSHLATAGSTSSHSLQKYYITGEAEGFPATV
Assay: qHTS assay to identify small molecule agonists of the estrogen receptor alpha (ER-alpha) signaling pathway using the BG1 cell line (AID 743079); further: nearly all actives have a fitted effect of over 20% in size
Details: BG1Luc4E2 cells, ERE-luciferase agonist, 22 h; series mostly up to 70.3 µM

Row | SMILES | Potency
1 | CC(=O)N[C@@H](CCC(N)=O)C(=O)O | inactive
2 | CC(=O)OC(C)(C)C | inactive
3 | COC(=O)c1ccc(C(=O)OC)c(C(=O)OC)c1 | inactive
4 | CCO[Si](CCCN=C=O)(OCC)OCC | inactive
5 | COCCOC(=O)CC#N | inactive
6 | Cc1nccn1CC1CCc2c(c3ccccc3n2C)C1=O (centres undefined) | inactive
7 | C=C(C)[C@H]1CC=C(C)CC1 | inactive
8 | CCCCN(CCO)CCO | inactive
9 | CCc1cc(S(=O)(=O)O)c2cc(C(C)C)cccc1-2 | inactive
10 | CC(C)[N+](C)(C)CC(O)COc1cccc2ccccc12 (centres undefined) | inactive
11 | COC(=O)CCCC(=O)O | inactive
12 | NC(=O)c1ncn([C@@H]2O[C@H](CO)[C@@H](O)[C@H]2O)c1O | inactive
13 | COc1ccc(COC=O)cc1 | inactive
14 | OCc1ccccn1 | inactive
15 | Nc1ccc2cc(S(=O)(=O)O)ccc2c1 | inactive
16 | NC(=O)c1c(Cl)cccc1Cl | inactive
17 | CC/C=C\C#N | inactive

Tested on: not listed separately
Assay: qHTS assay to identify small molecule antagonists of the estrogen receptor alpha (ER-alpha) signaling pathway using the BG1 cell line (AID 743080; calls by dose curve; further: nearly all actives have a fitted effect of over 25% in size)
Details: BG1Luc4E2 ERE-luciferase antagonist mode, luminescence; series mostly up to 70.3 µM
Summary of the method: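 Antagonist mode: compounds in DMSO were pinned onto BG1-Luc-4E2 cells alongside 17beta-estradiol agonist, incubated 21.5 h, and ERE-driven luciferase measured with ONE-Glo. Cytotoxicity was multiplexed using CellTiter-Fluor fluorescence.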

Row | SMILES | Potency
18 | C=C(C)C(=O)OCCCCCCCCCCCCCCCCCC | inactive
19 | CC(=O)N[C@@H](CCC(N)=O)C(=O)O | inactive
20 | COC(=O)c1ccc(C(=O)OC)c(C(=O)OC)c1 | inactive
21 | CCO[Si](CCCN=C=O)(OCC)OCC | inactive
22 | Cc1nccn1CC1CCc2c(c3ccccc3n2C)C1=O (centres undefined) | inactive
23 | C=C(C)[C@H]1CC=C(C)CC1 | inactive
24 | CCCCN(CCO)CCO | inactive
25 | COC(=O)CCCC(=O)O | inactive
26 | COc1ccc(COC=O)cc1 | inactive
27 | Nc1ccc2cc(S(=O)(=O)O)ccc2c1 | inactive

Tested on: not listed separately
Assay: qHTS assay to identify small molecule antagonists of the estrogen receptor alpha (ER-alpha) signaling pathway using the BG1 cell line - cell viability counter screen (AID 743081);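 further: compound given together with 17beta-estradiol as the ER stimulus; nearly all actives have a fitted effect of over 45% in size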
Details: BG1Luc4E2 viability, CellTiter-Fluor, 22 h; series mostly up to 70.3 µM

Row | SMILES | outcome
28 | C=C(C)C(=O)OCCCCCCCCCCCCCCCCCC | inactive
29 | C#CC(C)(O)CC(C)C (centres undefined) | inactive
30 | CC(=O)OC(C)(C)C | inactive
31 | COC(=O)c1ccc(C(=O)OC)c(C(=O)OC)c1 | inactive
32 | CC1=CC(=O)CCC1 | inactive
33 | CCO[Si](CCCN=C=O)(OCC)OCC | inactive
34 | COCCOC(=O)CC#N | inactive
35 | Cc1nccn1CC1CCc2c(c3ccccc3n2C)C1=O (centres undefined) | inactive
36 | C=CC(=O)OCCCCCC | inactive
37 | C=C(C)[C@H]1CC=C(C)CC1 | inactive
38 | CC(C=O)Cc1ccc(C(C)C)cc1 (centres undefined) | inactive
39 | CCCCN(CCO)CCO | inactive
40 | CCCCc1ccc(N)cc1 | inactive
41 | COc1cc(C(=O)N2CCOCC2)cc(OC)c1OC | inactive
42 | CCc1cc(S(=O)(=O)O)c2cc(C(C)C)cccc1-2 | inactive
43 | Cc1cc(C)c(NC(=O)CN(CC(=O)O)CC(=O)O)c(C)c1Br | inactive
44 | CC(C)[N+](C)(C)CC(O)COc1cccc2ccccc12 (centres undefined) | inactive
45 | COc1cccc(OC)c1 | inactive

Row | SMILES | outcome
46 | CCCCCCCCCCCCCCC | inactive
47 | COC(=O)CCCC(=O)O | inactive
48 | NC(=O)c1ncn([C@@H]2O[C@H](CO)[C@@H](O)[C@H]2O)c1O | inactive
49 | COc1ccc(COC=O)cc1 | inactive
50 | OCc1ccccn1 | inactive
51 | Nc1ccc2cc(S(=O)(=O)O)ccc2c1 | inactive
52 | OCC(O)[C@@H](O)[C@H](O)[C@H](O)CO[C@H]1O[C@H](CO)[C@@H](O)[C@H](O)[C@H]1O (some centres undefined) | inactive
53 | CN(C)N=Nc1ccccc1 | inactive
54 | CC(O)CN(CCCN(C)C)CCCN(C)C (centres undefined) | inactive
55 | CCC(C)OC(=O)N1CCCCC1CCO (centres undefined) | inactive
56 | NS(=O)(=O)c1cc(C2(O)NC(=O)c3ccccc32)ccc1Cl (centres undefined) | inactive
57 | N#CC1(O)CCCCC1 | inactive
58 | CC(C)CCCC(C)CCCC(C)CCCCC(C)CCCC(C)CCCC(C)C (centres undefined) | inactive
59 | CCCC=O | inactive
60 | CCCc1ccccc1O | inactive
61 | NC(=O)c1c(Cl)cccc1Cl | inactive
62 | CC/C=C\C#N | inactive

Biological target: Aromatase (Homo sapiens) (UniProt P11511)
Sequence (P11511 whole entry, looked up): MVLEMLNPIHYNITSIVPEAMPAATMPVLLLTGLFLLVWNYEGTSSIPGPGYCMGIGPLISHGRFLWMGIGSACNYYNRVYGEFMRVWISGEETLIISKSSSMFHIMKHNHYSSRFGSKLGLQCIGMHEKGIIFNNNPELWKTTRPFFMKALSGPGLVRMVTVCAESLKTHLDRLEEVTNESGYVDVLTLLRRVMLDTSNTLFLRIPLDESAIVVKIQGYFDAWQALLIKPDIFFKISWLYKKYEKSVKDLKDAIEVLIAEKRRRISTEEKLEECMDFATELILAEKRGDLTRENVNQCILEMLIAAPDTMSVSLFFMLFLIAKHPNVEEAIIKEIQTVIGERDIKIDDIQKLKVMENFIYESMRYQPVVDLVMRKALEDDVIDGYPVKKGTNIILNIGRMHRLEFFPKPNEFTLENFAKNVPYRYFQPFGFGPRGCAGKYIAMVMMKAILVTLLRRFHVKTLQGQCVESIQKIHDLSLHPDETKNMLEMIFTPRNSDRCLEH
Assay: qHTS assay to identify aromatase inhibitors (AID 743083); further: nearly all actives have a fitted effect of over 55% in size
Details: MCF-7 aro ERE, testosterone-driven ERE luciferase, 24 h; series mostly up to 70.3 µM

Row | SMILES | Potency
63 | C=C(C)C(=O)OCCCCCCCCCCCCCCCCCC | inactive
64 | CC(=O)N[C@@H](CCC(N)=O)C(=O)O | inactive
65 | C#CC(C)(O)CC(C)C (centres undefined) | inactive
66 | CC(=O)OC(C)(C)C | inactive
67 | COC(=O)c1ccc(C(=O)OC)c(C(=O)OC)c1 | inactive
68 | CC1=CC(=O)CCC1 | inactive
69 | CCO[Si](CCCN=C=O)(OCC)OCC | inactive
70 | COCCOC(=O)CC#N | inactive
71 | Cc1nccn1CC1CCc2c(c3ccccc3n2C)C1=O (centres undefined) | inactive
72 | C=CC(=O)OCCCCCC | inactive
73 | C=C(C)[C@H]1CC=C(C)CC1 | inactive
74 | CC(C=O)Cc1ccc(C(C)C)cc1 (centres undefined) | inactive
75 | CCCCN(CCO)CCO | inactive
76 | CCCCc1ccc(N)cc1 | inactive
77 | COc1cc(C(=O)N2CCOCC2)cc(OC)c1OC | inactive
78 | CCc1cc(S(=O)(=O)O)c2cc(C(C)C)cccc1-2 | inactive

Row | SMILES | Potency
79 | Cc1cc(C)c(NC(=O)CN(CC(=O)O)CC(=O)O)c(C)c1Br | inactive
80 | CC(C)[N+](C)(C)CC(O)COc1cccc2ccccc12 (centres undefined) | inactive
81 | COc1cccc(OC)c1 | inactive
82 | COC(=O)CCCC(=O)O | inactive
83 | NC(=O)c1ncn([C@@H]2O[C@H](CO)[C@@H](O)[C@H]2O)c1O | inactive
84 | COc1ccc(COC=O)cc1 | inactive
85 | OCc1ccccn1 | inactive
86 | Nc1ccc2cc(S(=O)(=O)O)ccc2c1 | inactive
87 | OCC(O)[C@@H](O)[C@H](O)[C@H](O)CO[C@H]1O[C@H](CO)[C@@H](O)[C@H](O)[C@H]1O (some centres undefined) | inactive
88 | CCC(C)OC(=O)N1CCCCC1CCO (centres undefined) | inactive
89 | NS(=O)(=O)c1cc(C2(O)NC(=O)c3ccccc32)ccc1Cl (centres undefined) | inactive
90 | CC(C)CCCC(C)CCCC(C)CCCCC(C)CCCC(C)CCCC(C)C (centres undefined) | inactive
91 | CCCC=O | inactive
92 | CCCc1ccccc1O | inactive
93 | NC(=O)c1c(Cl)cccc1Cl | inactive
94 | CC/C=C\C#N | inactive
